{
  "source": "the supplement of paper PMC9446081",
  "note": "± gives the standard deviation of the averaged measurements.",
  "data": [
    {"target": "MurC (UniProt C4ZRI6)", "sequence (C4ZRI6 whole entry, looked up)": "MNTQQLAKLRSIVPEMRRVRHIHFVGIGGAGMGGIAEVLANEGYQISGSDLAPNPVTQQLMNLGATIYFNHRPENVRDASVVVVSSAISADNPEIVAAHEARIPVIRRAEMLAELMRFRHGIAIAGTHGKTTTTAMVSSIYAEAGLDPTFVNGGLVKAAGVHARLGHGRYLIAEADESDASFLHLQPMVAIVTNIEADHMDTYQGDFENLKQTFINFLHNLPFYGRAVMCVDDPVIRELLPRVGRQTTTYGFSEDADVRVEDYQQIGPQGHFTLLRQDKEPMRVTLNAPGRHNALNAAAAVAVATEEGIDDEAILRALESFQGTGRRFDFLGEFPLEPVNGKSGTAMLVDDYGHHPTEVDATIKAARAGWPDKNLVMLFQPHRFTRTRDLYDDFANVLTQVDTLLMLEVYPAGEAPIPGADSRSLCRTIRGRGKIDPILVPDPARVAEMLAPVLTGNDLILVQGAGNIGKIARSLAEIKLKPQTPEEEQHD", "experiment": "relative enzymatic activity vs untreated control (fraction); higher = less inhibition", "details": "100 µM; incubation time: 2 h at 37 C", "description": "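In vitro enzymatic inhibition assays (ProFoldin kits) for 12 purified essential E. coli enzymes or complexes, each treated with 218 active antibacterial compounds at 100 µM for 2 h at 37°C. Read-outs were fluorescence or absorbance (phosphate detection, dye binding), converted to activity via standard curves and expressed relative to untreated DMSO controls.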", "values": [
      {"smiles": "Cc1c(N)nc([C@H](CC(N)=O)NC[C@@H](N)C(N)=O)nc1C(=O)N[C@H](C(=O)N[C@@H](C)[C@H](O)[C@@H](C)C(=O)N[C@@H](C(=O)NCCc1nc(-c2nc(C(=O)NCCC[S+](C)C)cs2)cs1)[C@@H](C)O)[C@@H](O[C@H]1O[C@H](CO)[C@H](O)[C@@H](O)[C@H]1O[C@H]1O[C@H](CO)[C@@H](O)[C@H](OC(N)=O)[C@@H]1O)c1c[nH]cn1", "relative enzymatic activity": "0.895 ± 0.017"},
      {"smiles": "CC(=O)Oc1ccc(Cl)c2cccnc12", "relative enzymatic activity": "1.03 ± 0.041"},
      {"smiles": "Cc1c(N)nc([C@H](CC(N)=O)NC[C@@H](N)C(N)=O)nc1C(=O)N[C@H](C(=O)N[C@@H](C)[C@H](O)[C@@H](C)C(=O)N[C@@H](C(=O)NCCc1nc(-c2nc(C(=O)NCCC[S+](C)C)cs2)cs1)[C@@H](C)O)[C@@H](O[C@H]1O[C@H](CO)[C@H](O)[C@@H](O)[C@H]1O[C@H]1O[C@H](CO)[C@@H](O)[C@H](OC(N)=O)[C@@H]1O)c1cnc[nH]1", "relative enzymatic activity": "0.849 ± 0.025"},
      {"smiles": "CCCCCCCCCCCCCCCC[n+]1ccccc1", "relative enzymatic activity": "0.754 ± 0.24"},
      {"smiles": "CN[C@H]1C[C@@H](N)[C@H](O)[C@@H](O[C@@H]2O[C@H](CO)[C@H](O)[C@@H]3O[C@@]4(O[C@H]23)O[C@H]([C@@H](N)CO)[C@H](O)[C@H](O)[C@H]4O)[C@@H]1O", "relative enzymatic activity": "1.04 ± 0.017"},
      {"smiles": "O=C1C=C2C(=CCOC2O)O1", "note": "(centres undefined)", "relative enzymatic activity": "1.06 ± 0.07"},
      {"smiles": "COP(=S)(OC)Oc1cc(Cl)c(Cl)cc1Cl", "relative enzymatic activity": "1.08 ± 0.024"},
      {"smiles": "CCn1cc(C(=O)[O-])c(=O)c2cc3c(cc21)OCO3.[K+]", "relative enzymatic activity": "0.977 ± 0.032"},
      {"smiles": "[O-][n+]1ccccc1[S][Zn][S]c1cccc[n+]1[O-]", "relative enzymatic activity": "1.21 ± 0.17"},
      {"smiles": "CCCCCCCCCCCCCCCC[n+]1ccccc1.[Cl-]", "relative enzymatic activity": "0.264 ± 0.051"},
      {"smiles": "Cc1nc2c(=O)n(C)c(=O)nc-2n(C)n1", "relative enzymatic activity": "1.06 ± 0.095"},
      {"smiles": "CC(=O)[O][Hg][c]1ccccc1", "relative enzymatic activity": "1.69 ± 0.032"},
      {"smiles": "CN(C)[C@@H]1C(=O)[C@H](C(N)=O)C(=O)[C@@]2(O)C(=O)[C@@H]3C(=O)c4c(O)cccc4[C@@](C)(O)[C@H]3C[C@@H]12", "relative enzymatic activity": "1 ± 0.031"},
      {"smiles": "O=[N+]([O-])c1ccc(N(CCO)CCO)c2c1no[n+]2[O-]", "relative enzymatic activity": "0.936 ± 0.055"},
      {"smiles": "CN1C(=O)[C@]23CC4=CC=C[C@H](O)[C@H]4N2C(=O)[C@@]1(CO)SS3", "relative enzymatic activity": "0.8476 ± 0.0014"},
      {"smiles": "CN(C)[C@@H]1C(=O)[C@@H](C(N)=O)C(=O)[C@@]2(O)C(=O)[C@H]3C(=O)c4c(O)ccc(Cl)c4[C@@](C)(O)[C@H]3C[C@@H]12", "relative enzymatic activity": "1.08 ± 0.068"},
      {"smiles": "C[CH2][Hg][S]c1ccccc1C(=O)[O-].[Na+]", "relative enzymatic activity": "1.17 ± 0.085"},
      {"smiles": "Oc1cc(Cl)ccc1Oc1ccc(Cl)cc1Cl", "relative enzymatic activity": "1.2 ± 0.16"},
      {"smiles": "O=S(=O)(O)O.Oc1cccc2cccnc12", "relative enzymatic activity": "1.08 ± 0.015"},
      {"smiles": "O=[N+]([O-])C(Br)(CO)CO", "relative enzymatic activity": "1.11 ± 0.12"},
      {"smiles": "CCCCCCCCCCCCCCCC[N+](C)(C)C.[Br-]", "relative enzymatic activity": "0.492 ± 0.29"},
      {"smiles": "Cn1ncnc2c(=O)n(C)c(=O)nc1-2", "relative enzymatic activity": "0.99 ± 0.11"},
      {"smiles": "CNC1C(O)C(OC2C(N)CC(N)C(OC3OC(C(C)O)C(O)C(O)C3N)C2O)OCC1(C)O", "note": "(centres undefined)", "relative enzymatic activity": "1.03 ± 0.029"},
      {"smiles": "CN(C)[C@@H]1C(=O)C(C(N)=O)=C(O)[C@@]2(O)C(O)=C3C(=O)c4c(O)cccc4[C@](C)(O)[C@H]3C[C@@H]12", "relative enzymatic activity": "1.017 ± 0.0095"}
    ]}
  ]
}
